# From doi:10.1101/2024.03.05.583629
# Assays:
# [1] = molecular target: pT7_6His-AlfaTag-HOXD13 (human, UniProt P35453 263-343); assay: PADIT-seq; conditions: dsDNA, one strand shown
# [2] = molecular target: pT7_6His-AlfaTag-ZIF268 (human, UniProt P18146 335-423); assay: PADIT-seq; conditions: dsDNA, one strand shown
# Sequence of pT7_6His-AlfaTag-HOXD13 (P35453 263-343): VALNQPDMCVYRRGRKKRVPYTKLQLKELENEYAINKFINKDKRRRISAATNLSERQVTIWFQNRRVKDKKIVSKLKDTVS
Sequence,binding signal [1],binding signal [2]
CTCGAGGATATCAAGATCTGGCCTCGGCGTTTTAACAGGAACCTCTAGCTAGCCGACTCACTATAGGGATAATCGCCCTGAGCAAAGACC,1.92 ± 0.0739 log2FC,0.0535 ± 0.0797 log2FC
CTCGAGGATATCAAGATCTGGCCTCGGCCTTTTAGGAGGAACCTCTAGCTAGCCGACTCACTATAGGGATAATCGCCCTGAGCAAAGACC,1.3 ± 0.0799 log2FC,0.0187 ± 0.0815 log2FC
CTCGAGGATATCAAGATCTGGCCTCGGCTTATTAAAAGGAACCTCTAGCTAGCCGACTCACTATAGGGATAATCGCCCTGAGCAAAGACC,3.06 ± 0.0807 log2FC,0.0487 ± 0.0902 log2FC
CTCGAGGATATCAAGATCTGGCCTCGGCGTTTTAGCAGGAACCTCTAGCTAGCCGACTCACTATAGGGATAATCGCCCTGAGCAAAGACC,0.799 ± 0.115 log2FC,0.0694 ± 0.112 log2FC
CTCGAGGATATCAAGATCTGGCCTCGGCCTTTTAAGGGGAACCTCTAGCTAGCCGACTCACTATAGGGATAATCGCCCTGAGCAAAGACC,1.67 ± 0.0786 log2FC,0.073 ± 0.082 log2FC
CTCGAGGATATCAAGATCTGGCCTCGGCGAGTGGGCGGGAACCTCTAGCTAGCCGACTCACTATAGGGATAATCGCCCTGAGCAAAGACC,-0.602 ± 0.0984 log2FC,2.79 ± 0.0771 log2FC
CTCGAGGATATCAAGATCTGGCCTCGGCCGCCCACCCGGAACCTCTAGCTAGCCGACTCACTATAGGGATAATCGCCCTGAGCAAAGACC,–,0.112 ± 0.113 log2FC
CTCGAGGATATCAAGATCTGGCCTCGGCGTTTTAGCCGGAACCTCTAGCTAGCCGACTCACTATAGGGATAATCGCCCTGAGCAAAGACC,-0.579 ± 0.147 log2FC,0.0458 ± 0.125 log2FC
CTCGAGGATATCAAGATCTGGCCTCGGCGACATAAAAGGAACCTCTAGCTAGCCGACTCACTATAGGGATAATCGCCCTGAGCAAAGACC,1.3 ± 0.0763 log2FC,0.00765 ± 0.0777 log2FC
CTCGAGGATATCAAGATCTGGCCTCGGCGCGAAGGCGGGAACCTCTAGCTAGCCGACTCACTATAGGGATAATCGCCCTGAGCAAAGACC,-1.08 ± 0.132 log2FC,0.278 ± 0.0993 log2FC
CTCGAGGATATCAAGATCTGGCCTCGGCTGTTGGGCGGGAACCTCTAGCTAGCCGACTCACTATAGGGATAATCGCCCTGAGCAAAGACC,-1.03 ± 0.1 log2FC,0.111 ± 0.0773 log2FC
CTCGAGGATATCAAGATCTGGCCTCGGCACCGTAAAAGGAACCTCTAGCTAGCCGACTCACTATAGGGATAATCGCCCTGAGCAAAGACC,1.91 ± 0.0753 log2FC,0.0818 ± 0.0804 log2FC
CTCGAGGATATCAAGATCTGGCCTCGGCAGCGTAAAAGGAACCTCTAGCTAGCCGACTCACTATAGGGATAATCGCCCTGAGCAAAGACC,0.403 ± 0.0993 log2FC,0.0644 ± 0.094 log2FC
CTCGAGGATATCAAGATCTGGCCTCGGCACGTGGGCGGGAACCTCTAGCTAGCCGACTCACTATAGGGATAATCGCCCTGAGCAAAGACC,-0.888 ± 0.116 log2FC,3.56 ± 0.0868 log2FC
CTCGAGGATATCAAGATCTGGCCTCGGCTTTTTAGAAGGAACCTCTAGCTAGCCGACTCACTATAGGGATAATCGCCCTGAGCAAAGACC,0.559 ± 0.108 log2FC,0.0735 ± 0.104 log2FC
CTCGAGGATATCAAGATCTGGCCTCGGCATTTTACGTGGAACCTCTAGCTAGCCGACTCACTATAGGGATAATCGCCCTGAGCAAAGACC,2.63 ± 0.0745 log2FC,0.139 ± 0.0815 log2FC
CTCGAGGATATCAAGATCTGGCCTCGGCCGCTTGCGCGGAACCTCTAGCTAGCCGACTCACTATAGGGATAATCGCCCTGAGCAAAGACC,-0.985 ± 0.131 log2FC,0.0632 ± 0.103 log2FC
CTCGAGGATATCAAGATCTGGCCTCGGCTAGTGGGCGGGAACCTCTAGCTAGCCGACTCACTATAGGGATAATCGCCCTGAGCAAAGACC,-0.725 ± 0.112 log2FC,1.78 ± 0.084 log2FC
CTCGAGGATATCAAGATCTGGCCTCGGCTCGGTAAAAGGAACCTCTAGCTAGCCGACTCACTATAGGGATAATCGCCCTGAGCAAAGACC,0.426 ± 0.0878 log2FC,0.074 ± 0.0831 log2FC
CTCGAGGATATCAAGATCTGGCCTCGGCAGTGTAAAAGGAACCTCTAGCTAGCCGACTCACTATAGGGATAATCGCCCTGAGCAAAGACC,0.712 ± 0.08 log2FC,0.045 ± 0.0778 log2FC
CTCGAGGATATCAAGATCTGGCCTCGGCGTTTTAGTGGGAACCTCTAGCTAGCCGACTCACTATAGGGATAATCGCCCTGAGCAAAGACC,1.76 ± 0.0845 log2FC,0.0814 ± 0.0894 log2FC
CTCGAGGATATCAAGATCTGGCCTCGGCGTTTGGGCGGGAACCTCTAGCTAGCCGACTCACTATAGGGATAATCGCCCTGAGCAAAGACC,–,0.123 ± 0.0893 log2FC
CTCGAGGATATCAAGATCTGGCCTCGGCATATGGGCGGGAACCTCTAGCTAGCCGACTCACTATAGGGATAATCGCCCTGAGCAAAGACC,-0.745 ± 0.103 log2FC,0.0376 ± 0.0849 log2FC
CTCGAGGATATCAAGATCTGGCCTCGGCGTTTTAACGGGAACCTCTAGCTAGCCGACTCACTATAGGGATAATCGCCCTGAGCAAAGACC,1.81 ± 0.0879 log2FC,0.0881 ± 0.0918 log2FC
CTCGAGGATATCAAGATCTGGCCTCGGCGCGGGCGCGGGAACCTCTAGCTAGCCGACTCACTATAGGGATAATCGCCCTGAGCAAAGACC,-1.05 ± 0.132 log2FC,0.156 ± 0.102 log2FC
CTCGAGGATATCAAGATCTGGCCTCGGCGCGTGGGGTGGAACCTCTAGCTAGCCGACTCACTATAGGGATAATCGCCCTGAGCAAAGACC,-1.1 ± 0.157 log2FC,1.28 ± 0.111 log2FC
CTCGAGGATATCAAGATCTGGCCTCGGCCGCCACCGCGGAACCTCTAGCTAGCCGACTCACTATAGGGATAATCGCCCTGAGCAAAGACC,-0.959 ± 0.127 log2FC,0.142 ± 0.0977 log2FC

Sequence,binding signal [1],binding signal [2]
CTCGAGGATATCAAGATCTGGCCTCGGCCGCCCATGCGGAACCTCTAGCTAGCCGACTCACTATAGGGATAATCGCCCTGAGCAAAGACC,-0.953 ± 0.115 log2FC,0.0314 ± 0.091 log2FC
CTCGAGGATATCAAGATCTGGCCTCGGCTTTTTAGAGGGAACCTCTAGCTAGCCGACTCACTATAGGGATAATCGCCCTGAGCAAAGACC,1.39 ± 0.106 log2FC,0.141 ± 0.108 log2FC
CTCGAGGATATCAAGATCTGGCCTCGGCATTTGGGCGGGAACCTCTAGCTAGCCGACTCACTATAGGGATAATCGCCCTGAGCAAAGACC,-0.941 ± 0.11 log2FC,0.125 ± 0.0899 log2FC
CTCGAGGATATCAAGATCTGGCCTCGGCGCGTTGGCGGGAACCTCTAGCTAGCCGACTCACTATAGGGATAATCGCCCTGAGCAAAGACC,-1.07 ± 0.16 log2FC,1.75 ± 0.117 log2FC
CTCGAGGATATCAAGATCTGGCCTCGGCCGCCCACTCGGAACCTCTAGCTAGCCGACTCACTATAGGGATAATCGCCCTGAGCAAAGACC,–,0.873 ± 0.0842 log2FC
CTCGAGGATATCAAGATCTGGCCTCGGCGCGTGGAGAGGAACCTCTAGCTAGCCGACTCACTATAGGGATAATCGCCCTGAGCAAAGACC,–,0.18 ± 0.105 log2FC
CTCGAGGATATCAAGATCTGGCCTCGGCCGCCCACAAGGAACCTCTAGCTAGCCGACTCACTATAGGGATAATCGCCCTGAGCAAAGACC,–,0.545 ± 0.102 log2FC
CTCGAGGATATCAAGATCTGGCCTCGGCGCGTGGGGCGGAACCTCTAGCTAGCCGACTCACTATAGGGATAATCGCCCTGAGCAAAGACC,–,0.735 ± 0.107 log2FC
CTCGAGGATATCAAGATCTGGCCTCGGCCGCCCAGATGGAACCTCTAGCTAGCCGACTCACTATAGGGATAATCGCCCTGAGCAAAGACC,–,0.0137 ± 0.113 log2FC
CTCGAGGATATCAAGATCTGGCCTCGGCTACCCACGCGGAACCTCTAGCTAGCCGACTCACTATAGGGATAATCGCCCTGAGCAAAGACC,–,0.362 ± 0.0981 log2FC
CTCGAGGATATCAAGATCTGGCCTCGGCGCGTGGAAAGGAACCTCTAGCTAGCCGACTCACTATAGGGATAATCGCCCTGAGCAAAGACC,–,0.108 ± 0.113 log2FC
CTCGAGGATATCAAGATCTGGCCTCGGCGTCCCACGCGGAACCTCTAGCTAGCCGACTCACTATAGGGATAATCGCCCTGAGCAAAGACC,–,0.365 ± 0.0872 log2FC
CTCGAGGATATCAAGATCTGGCCTCGGCCACCCACGCGGAACCTCTAGCTAGCCGACTCACTATAGGGATAATCGCCCTGAGCAAAGACC,–,2.1 ± 0.135 log2FC
CTCGAGGATATCAAGATCTGGCCTCGGCCGCCTCCGCGGAACCTCTAGCTAGCCGACTCACTATAGGGATAATCGCCCTGAGCAAAGACC,–,0.383 ± 0.0978 log2FC
CTCGAGGATATCAAGATCTGGCCTCGGCGCGAAAGCGGGAACCTCTAGCTAGCCGACTCACTATAGGGATAATCGCCCTGAGCAAAGACC,–,0.0239 ± 0.114 log2FC
CTCGAGGATATCAAGATCTGGCCTCGGCCGCCCTCGCGGAACCTCTAGCTAGCCGACTCACTATAGGGATAATCGCCCTGAGCAAAGACC,–,0.0695 ± 0.102 log2FC
CTCGAGGATATCAAGATCTGGCCTCGGCGGCCCACGCGGAACCTCTAGCTAGCCGACTCACTATAGGGATAATCGCCCTGAGCAAAGACC,–,0.55 ± 0.0922 log2FC
CTCGAGGATATCAAGATCTGGCCTCGGCGCGTGGGCTGGAACCTCTAGCTAGCCGACTCACTATAGGGATAATCGCCCTGAGCAAAGACC,–,2.62 ± 0.0973 log2FC
CTCGAGGATATCAAGATCTGGCCTCGGCGCGTGGGAAGGAACCTCTAGCTAGCCGACTCACTATAGGGATAATCGCCCTGAGCAAAGACC,–,2.03 ± 0.0894 log2FC
CTCGAGGATATCAAGATCTGGCCTCGGCGCGCTGGCGGGAACCTCTAGCTAGCCGACTCACTATAGGGATAATCGCCCTGAGCAAAGACC,–,0.0489 ± 0.154 log2FC
CTCGAGGATATCAAGATCTGGCCTCGGCGCGTGGGCCGGAACCTCTAGCTAGCCGACTCACTATAGGGATAATCGCCCTGAGCAAAGACC,–,2.26 ± 0.0976 log2FC
CTCGAGGATATCAAGATCTGGCCTCGGCCGCCAACGCGGAACCTCTAGCTAGCCGACTCACTATAGGGATAATCGCCCTGAGCAAAGACC,–,0.204 ± 0.0826 log2FC
CTCGAGGATATCAAGATCTGGCCTCGGCTGCCCACGCGGAACCTCTAGCTAGCCGACTCACTATAGGGATAATCGCCCTGAGCAAAGACC,–,0.958 ± 0.086 log2FC
CTCGAGGATATCAAGATCTGGCCTCGGCGCGTGGATCGGAACCTCTAGCTAGCCGACTCACTATAGGGATAATCGCCCTGAGCAAAGACC,–,0.142 ± 0.102 log2FC
CTCGAGGATATCAAGATCTGGCCTCGGCCGCCCACGCGGAACCTCTAGCTAGCCGACTCACTATAGGGATAATCGCCCTGAGCAAAGACC,–,2.69 ± 0.0695 log2FC
CTCGAGGATATCAAGATCTGGCCTCGGCGCGTGGGCAGGAACCTCTAGCTAGCCGACTCACTATAGGGATAATCGCCCTGAGCAAAGACC,–,2.8 ± 0.0823 log2FC
CTCGAGGATATCAAGATCTGGCCTCGGCGCGTGGCTAGGAACCTCTAGCTAGCCGACTCACTATAGGGATAATCGCCCTGAGCAAAGACC,–,0.021 ± 0.107 log2FC
